Measured values: the supplement of paper PMC5919970
Counter-ions that a name gives are not always drawn. In all, about 2,000 compounds were measured (“fractional viability relative to vehicle”: median about 0.92, lowest 2% from about 0.11 on). Many of the other results were omitted from the sample, so the lowest values are more common in it than they were.

Test system: TYKNU
Test: fractional viability relative to vehicle; TYKNU is a high-grade serous ovarian cancer line; higher = less growth inhibition
Details: 72 h, genotype: OPA1 knockout (sgOPA1 #2)
How it was run: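 TYKNU control cells or lentiCRISPRv2 knockout derivatives were seeded at 500 cells per well into drug-stamped 384-well plates holding a ~2100-compound library at 2 or 10 μM, in duplicate. Cells were grown at 37 °C in 5% CO2 in RPMI 1640 with 10% FBS, and drug treatment lasted 72 h. Viability was read by Cell Titer Glo luminescence. Duplicate treatment wells were averaged and normalised to duplicate control wells from the same plate position.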

SMILES: NNC(=O)c1ccncc1 [Isoniazid]
- fractional viability (2uM): 1.01
- fractional viability (10uM): 1.08

SMILES: C[C@H]1COC2=C1C(=O)C(=O)c1c2ccc2c1CCCC2(C)C [Cryptotanshinone]
- fractional viability (2uM): 0.361
- fractional viability (10uM): 0.0832

SMILES: CC(CNC(=O)c1cccnc1)NC(=O)c1cccnc1 (centres undefined) [Nicaraven]
- fractional viability (2uM): 0.886
- fractional viability (10uM): 0.93

SMILES: CCn1c(-c2nonc2N)nc2c(C#CC(C)(C)O)ncc(OC[C@H]3CCCNC3)c21
- fractional viability (2uM): 1.01
- fractional viability (10uM): 0.698

SMILES: COc1cc(OC)c(C(=O)CCCN2CCCC2)c(OC)c1 [Buflomedil HCl]
- fractional viability (2uM): 0.851
- fractional viability (10uM): 0.685

SMILES: C=CC(=O)Nc1cccc(Oc2nc(Nc3ccc(N4CCN(C)CC4)cc3)ncc2Cl)c1
- fractional viability (2uM): 0.825
- fractional viability (10uM): 0.5

SMILES: CCC1C/C(=C\c2cccnc2)C(=O)/C(=C/c2cccnc2)C1 (centres undefined)
- fractional viability (2uM): 0.442
- fractional viability (10uM): 0.189

SMILES: Cc1nc2c(O)cccc2c(=O)[nH]1
- fractional viability (2uM): 0.925
- fractional viability (10uM): 0.903

SMILES: C=CC(=O)Nc1cc(Nc2nccc(-c3c[nH]c4ccccc34)n2)c(OC)cc1N(C)CCN(C)C
- fractional viability (2uM): 0.542
- fractional viability (10uM): 0.0815

SMILES: CCCCC(C=O)NC(=O)C(CC(C)C)NC(=O)C(CC(C)C)NC(C)=O (centres undefined)
- fractional viability (2uM): 0.8
- fractional viability (10uM): 0.939

SMILES: CNc1cccc(CCOc2ccc3c(c2)CN(CC(F)(F)F)C(=O)[C@H](CC(=O)O)C3)n1
- fractional viability (2uM): 0.781
- fractional viability (10uM): 0.671

SMILES: N#Cc1ccc(-c2c(-c3ncn[nH]3)sc(N3CCOCC3)c2C#N)c(F)c1
- fractional viability (2uM): 0.737
- fractional viability (10uM): 0.572

SMILES: O=C(NNc1ccccc1)c1ccncc1
- fractional viability (2uM): 0.769
- fractional viability (10uM): 0.792

SMILES: CC(C)[C@H](N)C(=O)OCC(CO)OCn1cnc2c(=O)[nH]c(N)nc21 (stereo partly drawn) [Valganciclovir HCl]
- fractional viability (2uM): 0.846
- fractional viability (10uM): 0.832

SMILES: CCOC(=O)N[C@@H]1CC[C@@H]2[C@@H](C1)C[C@H]1C(=O)O[C@H](C)[C@H]1[C@H]2/C=C/c1ccc(-c2cccc(F)c2)cn1 [Vorapaxar]
- fractional viability (2uM): 0.913
- fractional viability (10uM): 1.06

SMILES: CCc1ccc(OCc2ccccc2C(=O)Nc2ccc3nc(C)cc(N)c3c2)cc1
- fractional viability (2uM): 0.16
- fractional viability (10uM): 0.0251

SMILES: CC(C)c1nc(N(C)S(C)(=O)=O)nc(-c2ccc(F)cc2)c1/C=C/[C@@H](O)C[C@@H](O)CC(=O)O [Rosuvastatin Calcium]
- fractional viability (2uM): 1.06
- fractional viability (10uM): 1.07

SMILES: CC(C)(C)c1ccc(S(=O)(=O)/C=C/C#N)cc1
- fractional viability (2uM): 0.357
- fractional viability (10uM): 0.0658

SMILES: CN(C)C(=S)NN=C(c1ccccn1)c1ccccn1
- fractional viability (2uM): 0.572
- fractional viability (10uM): 0.755

SMILES: O=C(O)CCCCC(CCSCc1ccccc1)SCc1ccccc1 (centres undefined)
- fractional viability (2uM): 1.23
- fractional viability (10uM): 0.919

SMILES: CC1(C)CCC2=C(O1)c1ccccc1C(=O)C2=O [Beta-Lapachone]
- fractional viability (2uM): 0.202
- fractional viability (10uM): 0.0483

SMILES: O=C(NCc1ccncc1)C12CC3CC(C1)CC(c1ccc(Cl)cc1)(C3)C2
- fractional viability (2uM): 1.06
- fractional viability (10uM): 0.861

SMILES: CC(C)Nc1cc(-c2c[nH]c(C(=O)N[C@H](CO)c3cccc(Cl)c3)c2)c(Cl)cn1
- fractional viability (2uM): 0.453
- fractional viability (10uM): 0.36

SMILES: CNC1CCC(N(Cc2cccc(-c3ccncc3)c2)C(=O)c2sc3ccccc3c2Cl)CC1 (centres undefined) [Smoothened Agonist (SAG) HCl]
- fractional viability (2uM): 0.918
- fractional viability (10uM): 0.259

SMILES: C1=N/C2=N/c3ccc(OCCN4CCCC4)c(c3)COC/C=C/COCc3cccc(c3)C(=C1)N2 [Pacritinib (SB1518)]
- fractional viability (2uM): 0.318
- fractional viability (10uM): 0.0734

SMILES: CCN1CCN(Cc2ccc(Nc3ncc(F)c(-c4cc(F)c5nc(C)n(C(C)C)c5c4)n3)nc2)CC1
- fractional viability (2uM): 0.602
- fractional viability (10uM): 0.0904

SMILES: COc1ccc(-n2c(SCCCN3C(=O)c4cccc5cccc(c45)C3=O)nnc2-c2ccncc2)cc1
- fractional viability (2uM): 0.913
- fractional viability (10uM): 0.874

SMILES: COc1cc2/c(=N/c3ccc(Br)cc3F)nc[nH]c2cc1OCC1CCN(C)CC1 [Vandetanib (ZD6474)]
- fractional viability (2uM): 1.31
- fractional viability (10uM): 0.638

SMILES: O=[N+]([O-])c1cn2c(n1)OC[C@@H](OCc1ccc(OC(F)(F)F)cc1)C2
- fractional viability (2uM): 1.15
- fractional viability (10uM): 1.66

SMILES: CN(C)CCNC(=O)c1cccn2c(=O)c3cc4ccccc4cc3nc12
- fractional viability (2uM): 0.61
- fractional viability (10uM): 0.294

SMILES: C=CC[N+]1([C@H]2C[C@H]3[C@@H]4CC[C@H]5C[C@H](O)[C@@H](N6CCOCC6)C[C@]5(C)[C@H]4CC[C@]3(C)[C@H]2OC(C)=O)CCCC1 [Rocuronium Bromide]
- fractional viability (2uM): 1.16
- fractional viability (10uM): 1.11

SMILES: CO[C@@H](C(=O)N1Cc2[nH]nc(NC(=O)c3ccc(N4CCN(C)CC4)cc3)c2C1)c1ccccc1
- fractional viability (2uM): 0.964
- fractional viability (10uM): 0.815

SMILES: CCN(CC)CCCC(C)Nc1nc(C)cc(Nc2ccc3nc(C)cc(N)c3c2)n1 (centres undefined)
- fractional viability (2uM): 0.891
- fractional viability (10uM): 0.898

SMILES: O=C(c1ccc(Nc2nccc(-c3cc4ccccc4s3)n2)cc1)N1CCC(N2CCCC2)CC1 [IKK-16 (IKK Inhibitor VII)]
- fractional viability (2uM): 0.74
- fractional viability (10uM): 0.0971

SMILES: CN1CCN(Cc2ccc(Nc3ncc(Cl)c(Nc4ccccc4S(=O)(=O)N(C)C)n3)cc2)CC1
- fractional viability (2uM): 0.451
- fractional viability (10uM): 0.421

SMILES: Cc1cc(C)nc(NS(=O)(=O)c2ccc(NC(=S)NC(=O)COc3ccc(Br)cc3Cl)cc2)n1
- fractional viability (2uM): 0.956
- fractional viability (10uM): 0.803

SMILES: c1cc(-c2cnn3cc(-c4ccc(N5CCNCC5)cc4)cnc23)c2cccnc2c1
- fractional viability (2uM): 0.104
- fractional viability (10uM): 0.0761

SMILES: COc1cc(O)c(CC=C(C)C)c(O)c1C(=O)/C=C/c1ccc(O)cc1 [Xanthohumol]
- fractional viability (2uM): 0.841
- fractional viability (10uM): 0.772

SMILES: C[C@H](NC(=O)/C(C#N)=C/c1cccc(Br)n1)c1ccccc1
- fractional viability (2uM): 0.867
- fractional viability (10uM): 0.0926

SMILES: CCc1cccc(CC)c1NC(=O)N1Cc2[nH]nc(NC(=O)c3ccc(N4CCN(C)CC4)cc3)c2C1
- fractional viability (2uM): 1.02
- fractional viability (10uM): 0.885

SMILES: C[C@H](CCC(=O)NCCS(=O)(=O)O)[C@H]1CC[C@H]2[C@@H]3[C@@H](O)C[C@@H]4C[C@H](O)CC[C@]4(C)[C@H]3CC[C@]12C [Sodium Tauroursodeoxycholate (TUDC)]
- fractional viability (2uM): 0.832
- fractional viability (10uM): 0.834

SMILES: Cc1cc(Nc2ccc(NC(=O)c3ccc(Nc4ccnc5ccccc45)cc3)cc2)nc(N)n1
- fractional viability (2uM): 0.043
- fractional viability (10uM): 0.0318
